Source: PubChem BioAssay (NCATS)
Records with an inconclusive call do not appear. The source made the active and inactive calls. Calls follow the shape of the dose curve; as a rule, active = well fitted curve in the direction sought with a large enough effect; inconclusive = small, poorly fitted or top-dose-only effect, or another doubt; inactive = no such curve, though single readings can be large; an effect the other way counts as inactive or inconclusive.

Legend:
[1] = Quantitative High-Throughput drug screen in 47 multiple myeloma cell lines against the NCATS MIPE library collection: OPM1_PLB cell viability assay (AID 1918989); also: nearly all actives have a fitted effect of over 40% in size; also: potency is read from the fitted curve at half-maximal effect
In short: (§1)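 Viability after 48 h drug exposure was measured as ATP-dependent luminescence. Cells, 500 per well, sat at 37 °C under 5% CO2; DMSO wells set 100%, media-only wells 0%.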

[2] = Quantitative High-Throughput drug screen in 47 multiple myeloma cell lines against the NCATS MIPE library collection: SKMM1_PLB cell viability assay (AID 1919863); conditions: SKMM1 myeloma viability, CellTiter-Glo ATP, 48 h; viability: stronger effect = lower value; also: nearly all actives have a fitted effect of over 35% in size; also: potency is read from the fitted curve at half-maximal effect; as to viability: series mostly up to about 46 µM
In short: as §1

[3] = Quantitative High-Throughput drug screen in 47 multiple myeloma cell lines against the NCATS MIPE library collection: U266_ATCC cell viability assay (AID 1919864); also: nearly all actives have a fitted effect of over 35% in size; also: potency is read from the fitted curve at half-maximal effect
In short: as §1

[4] = Quantitative High-Throughput drug screen in 47 multiple myeloma cell lines against the NCATS MIPE library collection: XG1_PLB cell viability assay (AID 1919866); also: nearly all actives have a fitted effect of over 35% in size; also: potency is read from the fitted curve at half-maximal effect
In short: as §1

[5] = Quantitative High-Throughput drug screen in 47 multiple myeloma cell lines against the NCATS MIPE library collection: VP6_DJ cell viability assay (AID 1919867); also: potency is read from the fitted curve at half-maximal effect; nearly all actives have a fitted effect of over 40% in size
In short: as §1

[6] = Quantitative High-Throughput drug screen in 47 multiple myeloma cell lines against the NCATS MIPE library collection: UTMC2_PLB cell viability assay (AID 1919868); also: nearly all actives have a fitted effect of over 55% in size; also: potency is read from the fitted curve at half-maximal effect
In short: as §1

[7] = Quantitative High-Throughput drug screen in 47 multiple myeloma cell lines against the NCATS MIPE library collection: PE2_PLB cell viability assay (AID 1919869); also: nearly all actives have a fitted effect of over 35% in size; also: potency is read from the fitted curve at half-maximal effect
In short: as §1

[8] = Quantitative High-Throughput drug screen in 47 multiple myeloma cell lines against the NCATS MIPE library collection: PCM6_Riken cell viability assay (AID 1919870); also: nearly all actives have a fitted effect of over 30% in size; also: potency is read from the fitted curve at half-maximal effect
In short: as §1

[9] = Quantitative High-Throughput drug screen in 47 multiple myeloma cell lines against the NCATS MIPE library collection: RPMI8226_ATCC cell viability assay (AID 1919871); also: nearly all actives have a fitted effect of over 30% in size; also: potency is read from the fitted curve at half-maximal effect
In short: as §1

[10] = Quantitative High-Throughput drug screen in 47 multiple myeloma cell lines against the NCATS MIPE library collection: KMS11_JCRBsus cell viability assay (AID 1919873); also: nearly all actives have a fitted effect of over 50% in size; also: potency is read from the fitted curve at half-maximal effect
In short: as §1

[11] = Quantitative High-Throughput drug screen in 47 multiple myeloma cell lines against the NCATS MIPE library collection: KMS28BM_JCRB cell viability assay (AID 1919874); also: nearly all actives have a fitted effect of over 35% in size; also: potency is read from the fitted curve at half-maximal effect
In short: as §1

[12] = Quantitative High-Throughput drug screen in 47 multiple myeloma cell lines against the NCATS MIPE library collection: OPM2_DSMZ cell viability assay (AID 1919872); also: nearly all actives have a fitted effect of over 30% in size; also: potency is read from the fitted curve at half-maximal effect
In short: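 qHTS of the MIPE 4.0 collection: 500 myeloma cells/well, 48 h drug exposure at 37C in 5% CO2, then CellTiter-Glo for 5 min at room temperature before luminescence reading.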

[13] = Quantitative High-Throughput drug screen in 47 multiple myeloma cell lines against the NCATS MIPE library collection: XG6_PLB cell viability assay (AID 1919865); also: nearly all actives have a fitted effect of over 40% in size; also: potency is read from the fitted curve at half-maximal effect
In short: as §1

[14] = target: Cytochrome P450 3A4 (Homo sapiens) (UniProt P08684); experiment: qHTS for inhibitors of CYP3A4 against the NCATS DSHEA and TCM libraries (AID 1919971);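 also: % is scaled to controls: 0 for no effect and ±100 for the full control effect; inhibition lowers luminescence from luciferin made by CYP3A4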
In short: (§2)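 Light output from converted D-luciferin reports remaining CYP activity. Compounds preincubate with enzyme and substrate for 15 min; NADPH regeneration (1x final) runs the reaction for 30-45 min.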

[15] = target: Cytochrome P450 2C19 (Homo sapiens) (UniProt P33261); experiment: qHTS for inhibitors of CYP2C19 against the NCATS DSHEA and TCM libraries (AID 1919974);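 also: luminescence from luciferin released by CYP2C19 oxidation of a pro-luciferin substrate; % is scaled to controls: 0 for no effect and ±100 for the full control effect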
In short: as §2

[16] = KB-3-1 P-gp reporter qHTS against the NCATS DSHEA and TCM libraries (AID 1919975); also: potency is read from the fitted curve at half-maximal effect
In short: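 Cell viability qHTS: 500 KB-3-1 cells/well, substances in titration, ~72 h, 37C; luminescent CellTiter-Glo read.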

[17] = target: Cytochrome P450 2D6 (Homo sapiens) (UniProt P10635); experiment: qHTS for inhibitors of CYP2D6 against the NCATS DSHEA and TCM libraries (AID 1919972); also: potency is read from the fitted curve at half-maximal effect
In short: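 Steps: enzyme plus luciferin substrate dispensed; test substances pinned; 15 min RT; 1x NADPH regenerating solution added, 30–45 min RT protected from light; detection reagent, 30 min RT; luminescence measured. Minus-enzyme wells as background.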

[18] = target: Cytochrome P450 2C9 (Homo sapiens) (UniProt P11712); experiment: qHTS for inhibitors of CYP2C9 against the NCATS DSHEA and TCM libraries (AID 1919973);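 also: luminogenic pro-luciferin CYP2C9 substrate turned into luciferin with NADPH regeneration; series mostly up to about 34 µM; % is scaled to controls: 0 for no effect and ±100 for the full control effect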
In short: as §2

[19] = qHTS Counterscreen for compound interference against the NCATS DSHEA and TCM libraries (AID 1919978); conditions: firefly luciferase detection reagent interference, luminescence;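 also: compounds preincubated with 1 µM D-luciferin or buffer before detection reagent; % of control where 0% means no effect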
In short: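 Interference check: test samples were incubated with D-luciferin (final 1 uM) or buffer only for 15 min, room temperature, in a qHTS titration up to 39.8 uM, then developed with detection reagent and read by luminescence.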

Sequence of Cytochrome P450 2C19 (Homo sapiens) (P33261 whole entry, looked up): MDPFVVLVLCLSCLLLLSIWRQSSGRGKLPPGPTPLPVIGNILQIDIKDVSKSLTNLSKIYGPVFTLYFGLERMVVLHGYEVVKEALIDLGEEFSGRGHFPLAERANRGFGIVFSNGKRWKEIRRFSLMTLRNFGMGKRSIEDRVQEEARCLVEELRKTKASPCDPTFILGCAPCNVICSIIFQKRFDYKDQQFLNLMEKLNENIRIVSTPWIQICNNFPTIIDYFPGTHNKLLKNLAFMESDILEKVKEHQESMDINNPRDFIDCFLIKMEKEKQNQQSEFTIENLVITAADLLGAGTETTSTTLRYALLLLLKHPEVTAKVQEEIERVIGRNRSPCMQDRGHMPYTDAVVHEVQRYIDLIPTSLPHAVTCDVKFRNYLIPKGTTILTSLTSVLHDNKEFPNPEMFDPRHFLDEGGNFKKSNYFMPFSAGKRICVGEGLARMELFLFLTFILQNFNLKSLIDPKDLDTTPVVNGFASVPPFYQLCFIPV
Sequence of Cytochrome P450 2C9 (Homo sapiens) (P11712 whole entry, looked up): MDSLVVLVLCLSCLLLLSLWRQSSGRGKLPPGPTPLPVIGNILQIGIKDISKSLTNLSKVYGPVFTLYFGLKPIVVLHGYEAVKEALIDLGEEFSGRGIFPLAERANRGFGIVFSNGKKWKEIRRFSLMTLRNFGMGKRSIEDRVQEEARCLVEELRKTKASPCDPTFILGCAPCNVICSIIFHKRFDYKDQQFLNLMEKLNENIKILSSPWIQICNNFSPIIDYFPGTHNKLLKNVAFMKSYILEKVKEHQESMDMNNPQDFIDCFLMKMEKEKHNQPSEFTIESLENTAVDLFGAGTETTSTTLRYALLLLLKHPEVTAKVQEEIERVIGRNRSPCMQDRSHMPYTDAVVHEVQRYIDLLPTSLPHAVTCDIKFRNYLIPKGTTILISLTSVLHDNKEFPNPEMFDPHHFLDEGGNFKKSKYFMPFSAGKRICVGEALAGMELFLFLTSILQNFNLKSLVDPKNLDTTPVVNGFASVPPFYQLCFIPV
Sequence of Cytochrome P450 2D6 (Homo sapiens) (P10635 whole entry, looked up): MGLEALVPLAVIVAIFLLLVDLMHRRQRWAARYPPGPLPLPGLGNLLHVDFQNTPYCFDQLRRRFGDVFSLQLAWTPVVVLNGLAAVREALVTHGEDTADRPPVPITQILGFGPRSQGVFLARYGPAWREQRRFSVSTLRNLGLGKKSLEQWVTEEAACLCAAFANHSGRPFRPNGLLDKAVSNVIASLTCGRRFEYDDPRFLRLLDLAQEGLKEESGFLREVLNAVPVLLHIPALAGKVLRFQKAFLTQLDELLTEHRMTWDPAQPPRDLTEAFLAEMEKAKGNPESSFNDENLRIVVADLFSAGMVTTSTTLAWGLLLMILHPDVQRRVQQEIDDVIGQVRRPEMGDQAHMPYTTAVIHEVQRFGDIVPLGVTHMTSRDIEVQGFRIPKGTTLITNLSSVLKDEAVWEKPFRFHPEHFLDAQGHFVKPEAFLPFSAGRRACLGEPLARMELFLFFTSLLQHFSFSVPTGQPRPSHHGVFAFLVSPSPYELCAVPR
Sequence of Cytochrome P450 3A4 (Homo sapiens) (P08684 whole entry, looked up): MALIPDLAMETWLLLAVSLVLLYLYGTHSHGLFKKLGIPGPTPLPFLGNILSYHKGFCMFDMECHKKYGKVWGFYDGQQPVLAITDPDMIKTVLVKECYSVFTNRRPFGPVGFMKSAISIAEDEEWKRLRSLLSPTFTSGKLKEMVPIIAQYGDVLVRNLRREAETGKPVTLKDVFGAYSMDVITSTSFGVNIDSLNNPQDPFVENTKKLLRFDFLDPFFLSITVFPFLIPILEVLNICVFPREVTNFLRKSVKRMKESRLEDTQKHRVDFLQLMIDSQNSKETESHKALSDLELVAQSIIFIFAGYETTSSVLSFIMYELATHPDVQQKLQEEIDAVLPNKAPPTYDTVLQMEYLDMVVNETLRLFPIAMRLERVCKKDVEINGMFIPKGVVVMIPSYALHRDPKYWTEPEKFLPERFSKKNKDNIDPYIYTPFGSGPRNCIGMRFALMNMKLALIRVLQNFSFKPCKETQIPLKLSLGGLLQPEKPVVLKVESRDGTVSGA

CC(C)(C)NC(=O)[C@H]1CC[C@H]2[C@@H]3CC[C@H]4NC(=O)C=C[C@]4(C)[C@H]3CC[C@]12C
active: Potency [1] 2.64 µM | Potency [3] 0.743 µM | Potency [4] 0.235 µM | Potency [5] 0.662 µM | Potency [6] 1.66 µM | Potency [7] 1.32 µM | Potency [8] 0.59 µM
inactive: viability [2] 142% | Potency [9] | Potency [10] | Potency [11]

NC(=O)c1cccc(N)c1
inactive: Potency [1] | viability [2] 132% | Potency [3] | Potency [7] | Potency [8] | Potency [9] | Potency [12] | Potency [10]
active: Potency [5] 8.33 µM

CCn1cc(C(=O)O)c(=O)c2cc(F)c(N3CCNCC3)nc21
inactive: Potency [1] | viability [2] 102% | Potency [13] | Potency [4] | Potency [6] | Potency [8] | Potency [9] | Potency [11]

COc1cc(NCc2ccc3nc(N)nc(N)c3c2C)cc(OC)c1OC
active: Potency [1] 5.9 µM | Potency [2] 11.8 µM | Potency [3] 1.48 µM | Potency [13] 11.8 µM | Potency [4] 3.72 µM | Potency [5] 2.64 µM | Potency [7] 1.66 µM | Potency [8] 4.69 µM | Potency [9] 16.6 µM | Potency [12] 18.7 µM | Potency [10] 2.64 µM | Potency [11] 20.9 µM

CNC1CCCN(c2c(F)cc3c(=O)c(C(=O)O)cn(C4CC4)c3c2OC)C1 (configuration not stated)
inactive: viability [2] 118% | Potency [13] | Potency [4] | Potency [7] | Potency [8] | Potency [9]
active: Potency [1] 5.9 µM

O=C(O)c1cccnc1
inactive: Potency [1] | viability [2] 107% | Potency [3] | Potency [7] | Potency [9] | Potency [12] | outcome [14] | Potency [15] | Potency [16]

CCCc1nc(C)c2c(=O)[nH]c(-c3cc(S(=O)(=O)N4CCN(CC)CC4)ccc3OCC)nn12
active: Potency [1] 7.43 µM | Potency [2] 9.35 µM | Potency [3] 5.9 µM | Potency [13] 4.69 µM | Potency [4] 5.9 µM | Potency [5] 5.9 µM | Potency [7] 5.9 µM | Potency [8] 5.26 µM | Potency [9] 9.35 µM | Potency [12] 5.9 µM | Potency [11] 3.72 µM

CCCN[C@H]1CCc2nc(N)sc2C1
inactive: Potency [1] | viability [2] 141% | Potency [3] | Potency [13] | Potency [4] | Potency [7] | Potency [8] | Potency [9] | Potency [12] | Potency [11]
active: Potency [5] 18.7 µM

CN(C)c1ccc(C(=C2C=CC(=[N+](C)C)C=C2)c2ccc(N(C)C)cc2)cc1
active: Potency [1] 0.0118 µM | Potency [2] 0.0662 µM | Potency [3] 1.05 µM | Potency [4] 0.0235 µM | Potency [7] 0.0166 µM | Potency [8] 0.0372 µM | Potency [9] 0.0935 µM | Potency [11] 0.0743 µM

O=C(NCC1CN(c2ccc(N3CCOCC3=O)cc2)C(=O)O1)c1ccc(Cl)s1 (configuration not stated)
inactive: Potency [1] | viability [2] 135% | Potency [3] | Potency [4] | Potency [7] | Potency [9] | Potency [12] | Potency [11]

COc1ccc2cc3[n+](cc2c1OC)CCc1cc2c(cc1-3)OCO2
active: Potency [1] 18.7 µM | Potency [2] 14.8 µM | Potency [3] 9.35 µM | Potency [13] 16.6 µM | Potency [4] 16.6 µM | Potency [5] 7.43 µM | Potency [7] 14.8 µM | Potency [8] 11.8 µM | Potency [10] 3.32 µM | Potency [17] 2.24 µM | Potency [16] 2 µM
inactive: outcome [18] | Potency [15] | max response [19] -1.19%

CC(C)(C)C(=O)OCOP(=O)(COCCn1cnc2c(N)ncnc21)OCOC(=O)C(C)(C)C
active: Potency [1] 6.62 µM | Potency [2] 20.9 µM | Potency [3] 0.332 µM | Potency [13] 0.469 µM | Potency [5] 1.05 µM | Potency [6] 0.526 µM | Potency [7] 0.187 µM | Potency [9] 18.7 µM | Potency [11] 11.8 µM

Nc1nc(F)nc2c1ncn2[C@@H]1O[C@H](CO)[C@@H](O)[C@@H]1O
active: Potency [1] 0.743 µM | Potency [2] 0.332 µM | Potency [3] 0.296 µM | Potency [13] 0.209 µM | Potency [4] 0.418 µM | Potency [5] 0.132 µM | Potency [7] 0.209 µM | Potency [8] 0.264 µM | Potency [9] 0.418 µM | Potency [12] 0.833 µM | Potency [11] 0.526 µM

Cc1nnc(C(=O)NC(C)(C)c2nc(C(=O)NCc3ccc(F)cc3)c(O)c(=O)n2C)o1
inactive: Potency [1] | viability [2] 152% | Potency [3] | Potency [13] | Potency [4] | Potency [6] | Potency [7] | Potency [8] | Potency [9] | Potency [12] | Potency [10]

O[C@@H](CNC[C@H](O)[C@H]1CCc2cc(F)ccc2O1)[C@@H]1CCc2cc(F)ccc2O1
active: Potency [1] 26.4 µM | Potency [2] 18.7 µM | Potency [3] 26.4 µM | Potency [13] 13.2 µM | Potency [4] 20.9 µM | Potency [7] 26.4 µM | Potency [8] 16.6 µM | Potency [9] 20.9 µM | Potency [12] 18.7 µM | Potency [11] 18.7 µM

CCC(=O)O[C@]1(C(=O)CCl)[C@@H](C)C[C@H]2[C@@H]3CCC4=CC(=O)C=C[C@]4(C)[C@@]3(F)[C@@H](O)C[C@@]21C
inactive: Potency [1] | viability [2] 109% | Potency [13] | Potency [4] | Potency [7] | Potency [8] | Potency [12] | Potency [11]
active: Potency [5] 0.0332 µM | Potency [9] 0.0059 µM

O=S(=O)(O)CCS
inactive: Potency [1] | viability [2] 136% | Potency [13] | Potency [4] | Potency [6] | Potency [9] | Potency [10] | Potency [11]
